Measurements from PubChem BioAssay (NCI).
The panel holds about 83,000 compounds, 20% with a hit somewhere; the sample as a whole holds those more often.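 The endpoint reported here, percent growth, reads 100 for growth as untreated, 0 for no net growth and -100 for all cells dead.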 A number with no mark means an inactive call. Calls of active or inactive are those of the source. How the source made its calls: active means growth percent below 10; inactive means the rest.

Legend:
Assay in all cases: NCI-60 one-dose screen, 48 h (100 = growth as untreated, 0 = no growth, -100 = all killed)
Settings in all cases: 10 µM unless noted
NCI-H23 lung = test system: NCI-H23 lung
NCI-H226 lung = test system: NCI-H226 lung
NCI-H322M lung = test system: NCI-H322M lung
HOP-62 NSCLC = test system: HOP-62 NSCLC
NCI-H460 lung = test system: NCI-H460 lung
HOP-92 NSCLC = test system: HOP-92 NSCLC
NCI-H522 lung = test system: NCI-H522 lung
A549/ATCC NSCLC = test system: A549/ATCC NSCLC
786-0 renal = test system: 786-0 renal
COLO 205 colon = test system: COLO 205 colon
DU-145 prostate = test system: DU-145 prostate
K-562 leukemia = test system: K-562 leukemia
MALME-3M melanoma = test system: MALME-3M melanoma
MDA-MB-231 breast = test system: MDA-MB-231 breast
RXF 393 renal = test system: RXF 393 renal
SF-268 CNS = test system: SF-268 CNS
SF-539 CNS = test system: SF-539 CNS
UACC-257 melanoma = test system: UACC-257 melanoma
M14 melanoma = test system: M14 melanoma

Structure (SMILES) | growth (NCI-H23 lung) | growth (NCI-H226 lung) | growth (NCI-H322M lung) | growth (HOP-62 NSCLC) | growth (NCI-H460 lung) | growth (HOP-92 NSCLC) | growth (NCI-H522 lung) | growth (A549/ATCC NSCLC) | growth (786-0 renal) | growth (COLO 205 colon) | growth (DU-145 prostate) | growth (K-562 leukemia) | growth (MALME-3M melanoma) | growth (MDA-MB-231 breast) | growth (RXF 393 renal) | growth (SF-268 CNS) [%] | growth (SF-539 CNS) | growth (UACC-257 melanoma) | growth (M14 melanoma)
CCN(CC)CCCNc1cccc2c(C)cc(OC)nc12 | 90.5% | 91% | 93.6% | 98.8% | 100% | 58.4% | 87.5% | 94.8% | 94.6% | 87.4% | 114% | 92.3% | 107% | 81% | 93.9% | 104 | 88.8% | 98.9% | 93.2%
Cc1cc(NC(=O)C2c3ccccc3C(=O)N(CC(C)C)C2c2cccs2)no1 (configuration not stated) | 47.6% | 103% | 107% | 43.8% | 69.1% | -0.868% (active) | -66.5% (active) | 35.3% | -32.6% (active) | -83.9% (active) | -9.63% (active) | 3.46% (active) | -62.1% (active) | -14.2% (active) | -88.3% (active) | 27.8 | 18.2% | -8.81% (active) | 1% (active)
CC(CN1CCN(C)CC1)CN1c2ccccc2Sc2ccc(C(F)(F)F)cc21 (configuration not stated) | 74.3% | 81.8% | 80% | 85.6% | 0.601% (active) | 39.7% | 43.8% | 41.2% | 52.2% | -68% (active) | 61.7% | -31.2% (active) | 62.9% | 27.6% | 18.7% | 52.2 | 67.5% | 30% | 0.817% (active)
Cc1nn(-c2ccc(Cl)cc2)c(=O)n1CCN1CCOCC1 | 64.5% | 79.4% | 92.3% | 33.8% | 41.7% | 30.1% | 69% | 56.4% | 59.4% | 107% | 78.5% | 70.1% | 59.1% | 57.3% | 42.1% | 48.4 | 67% | 73.4% | 69.8%
COc1ccc(-c2n[nH]nc2-c2cc(OC)c3c(c2)OCO3)cc1 | 10.4% | 69.1% | 13.9% | 18.5% | 7.77% (active) | 29% | -51.6% (active) | 13.9% | 20.5% | -93.1% (active) | -4.79% (active) | -11% (active) | 34% | -25.9% (active) | 19.1% | 16.7 | -39.7% (active) | 68% | 8.15% (active)
Fc1[nH]nc2ccc([C@@H]3Nc4ccc5[nH]ncc5c4[C@H]4C5CCC(C5)[C@@H]34)cc12 (some centres not stated) | 45.2% | 47.5% | 47.7% | 37.6% | 11.5% | 67.3% | 10.3% | 28% | 51.9% | 9.22% (active) | 15.1% | 15.1% | 48.5% | 46.2% | -6.05% (active) | 57.5 | -15.9% (active) | 82.2% | 21.2%
COc1ccc2[nH]c(O)c(/C=c3/ccc4c(c3)N=C(c3ccc(C(F)(F)F)cc3)N=4)c2c1 | 82.4% | 96.9% | 76.1% | 100% | 53.5% | 71.9% | 89.6% | 66.4% | 37.3% | 102% | 86.6% | 29.7% | 99.9% | 74.8% | -4.65% (active) | 85.6 | 78.2% | 94.9% | 90.1%
O=C(Nc1cnc(C(F)(F)F)cn1)c1cc(Cl)ccc1O | 2.55% (active) | 8.55% (active) | 7.76% (active) | -4.96% (active) | 4.18% (active) | -6.58% (active) | -12.6% (active) | 2.57% (active) | 0.361% (active) | 14.2% | 24.9% | 7.07% (active) | -18.5% (active) | -21.1% (active) | -1.32% (active) | 18.2 | 3.19% (active) | -20.6% (active) | -3.59% (active)
